# Assay results as given in PubChem BioAssay (Tox21).
# Records with an inconclusive call do not appear. Where a call stands in place of a potency, no number is given. Calls of active or inactive are those of the source. Calls follow the shape of the full dose curve.
# Molecular target: Acetylcholinesterase (Homo sapiens) (UniProt P22303)
# Assay: Acetylcholinesterase (AChE) small molecule antagonists: colormetric cell-based qHTS assay (AID 1347395); also: nearly all actives have a fitted effect of over 30% in size
# Conditions: SH-SY5Y cells AChE activity, colorimetric (Ellman); series mostly up to 115 µM
# Method in brief: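 SH-SY5Y cells; cpd 30 min 37 C; + DTNB/acetylthiocholine, 90 min 37 C; colorimetric thiocholine read; qHTS.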
# Sequence of Acetylcholinesterase (Homo sapiens) (P22303 whole entry, looked up): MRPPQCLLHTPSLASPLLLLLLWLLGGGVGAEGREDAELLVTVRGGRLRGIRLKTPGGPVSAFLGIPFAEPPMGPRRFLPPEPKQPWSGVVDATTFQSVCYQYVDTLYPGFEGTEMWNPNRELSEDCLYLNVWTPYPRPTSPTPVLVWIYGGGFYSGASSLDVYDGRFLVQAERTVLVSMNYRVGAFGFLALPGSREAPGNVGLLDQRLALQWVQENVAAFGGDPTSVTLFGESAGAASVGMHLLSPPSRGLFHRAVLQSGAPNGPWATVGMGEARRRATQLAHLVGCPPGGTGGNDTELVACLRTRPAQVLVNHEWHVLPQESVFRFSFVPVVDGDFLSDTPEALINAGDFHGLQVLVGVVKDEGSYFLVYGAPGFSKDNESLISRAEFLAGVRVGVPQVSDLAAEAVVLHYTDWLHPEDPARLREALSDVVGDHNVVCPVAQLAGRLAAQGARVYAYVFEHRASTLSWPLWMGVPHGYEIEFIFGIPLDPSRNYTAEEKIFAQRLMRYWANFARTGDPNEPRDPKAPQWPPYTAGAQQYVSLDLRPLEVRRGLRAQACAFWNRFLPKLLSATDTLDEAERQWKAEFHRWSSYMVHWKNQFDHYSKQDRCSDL
row,SMILES,Potency
1,O=S1(=O)OC(c2cc(Br)c(O)c(Br)c2)(c2cc(Br)c(O)c(Br)c2)c2ccccc21,inactive
2,CN1C(=O)NC(=O)C(C)(C2=CCCCC2)C1=O (stereo not given),inactive
3,ClCCCCBr,inactive
4,Cc1ccccc1C(=O)Nc1cccc(OC(C)C)c1,inactive
5,COc1ccc(-c2ccccc2)cc1NNC(=O)OC(C)C,inactive
6,Cl/C=C\Cl,inactive
7,O=C(O)C(F)(F)C(F)(F)C(F)(F)C(F)(F)C(F)(F)C(F)(F)C(F)(F)C(F)(F)C(F)(F)F,inactive
8,ClCc1cccc(Cl)c1,inactive
9,CC(C)(C)c1cc([N+](=O)[O-])cc([N+](=O)[O-])c1O,inactive
10,CCCCCCC#N,inactive
11,S=C=NCc1ccccc1,inactive
12,CC(C)(OO)c1ccccc1,inactive

# Molecular target: Acetylcholinesterase (Homo sapiens) (UniProt P22303)
# Assay: Acetylcholinesterase (AChE) small molecule antagonists: enzyme-based qHTS assay (AID 1347397); also: nearly all actives have a fitted effect of over 55% in size; also: potency is read from the fitted curve at half-maximal effect
# Conditions: Potency: AChE enzyme activity inhibition; series mostly up to 115 µM
# Method in brief: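 Colorimetric DTNB read-out of thiocholine released from acetylthiocholine by recombinant human AChE (50 mU/mL as dispensed). Compounds were preincubated 30 min at RT before substrate/DTNB addition, with a 10 min RT reaction.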
row,SMILES,Potency
1,OC(c1ccc(Cl)cc1)(c1ccc(Cl)cc1)c1cccnc1,inactive
2,[CH3][Sn]([CH3])([Cl])[Cl],inactive
3,CC(O)(CS(=O)(=O)c1ccc(F)cc1)C(=O)Nc1ccc(C#N)c(C(F)(F)F)c1 (stereo not given),inactive
4,CCCCCCCCCCOC(=O)c1ccccc1C(=O)OCCCCCCCCCC,inactive
5,N#Cc1ccc(Cl)cc1,inactive
6,CCOP(=S)(OCC)SCn1nnc2ccccc2c1=O,35.6 µM (active)
7,O=C(CCl)c1ccc(Cl)cc1Cl,inactive
8,Sc1ccccc1Cl,inactive
9,CC(c1ccc(O)cc1)(c1ccc(O)cc1)c1ccc(O)cc1,inactive
10,Cc1ccccc1CCl,inactive
11,O=C(Nc1ccccc1)Nc1ccnc(Cl)c1,inactive
12,O=[N+]([O-])C(Br)(CO)CO,63.3 µM (active)
13,COc1nn(CSP(=S)(OC)OC)c(=O)s1,inactive
